Data reported in PubChem BioAssay AID1159580 (chemical genetic matrix, 2015).
In all, about 5,500 compounds went through this assay and about 2,000 (36%) were called active. Inconclusive results (about 18%) are left out. Rule as the data show it: active = normalized growth mostly below about 0.91 (no sharp cut-off); inconclusive = no clear call, values can overlap the other calls; inactive = mostly above about 0.92. The list shows a part of the results.

Experiment: chemical genetic growth profiling, strain panel (AID 1159580);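 also: tested at 20 µM; growth read once vehicle control cultures reached saturation at 30 °C; 1 = growth at the plate median or of vehicle wells; lower values mean less growth of the strain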
Settings: S. cerevisiae deletion strains, growth OD
[1] = locus YAL040C, strain CLN3, active compounds read low
[2] = locus YER002W, strain NOP16, active compounds read low
[3] = locus YGR078C, strain PAC10, active compounds read low
[4] = locus YNL175C, strain NOP13, active compounds read low
[5] = locus YNL197C, strain WHI3, active compounds read low
[6] = locus YNL224C, strain SQS1, active compounds read low
[7] = locus YOR083W, strain WHI5 (second series), active compounds read low
[8] = locus YPL241C, strain CIN2, active compounds read low

Measured: normalized growth

CC(N)=O
inactive: [1] 0.973 | [2] 0.992 | [3] 1 | locus YGR229C, strain SMI1, active compounds read low 1.01 | locus YJR075W, strain HOC1, active compounds read low 0.991 | locus YNL128W, strain TEP1, active compounds read low 0.997 | [4] 0.992 | [5] 1 | [6] 1.04 | [7] 1 | [8] 0.975

NC(=O)C(=O)O
inactive: locus YAL013W, strain DEP1, active compounds read low 1.01 | [1] 1 | locus YCL061C, strain MRC1 (second series), active compounds read low 1 | locus YDR150W, strain NUM1, active compounds read low 1 | locus YDR363W, strain ESC2, active compounds read low 1.02 | [2] 0.999 | [3] 0.994 | locus YMR307W, strain GAS1, active compounds read low 1 | [4] 1.01 | [5] 1 | [6] 1.01 | [7] 1.02 | locus YPL055C, strain LGE1, active compounds read low 1.01 | [8] 0.997
